Outcome and AC50 data for 10 molecules are collected here from PubChem BioAssay AID2283312 (EPA ToxCast).

Records with an inconclusive call do not appear. Calls of active or inactive are those of the source. How the source made its calls: active means hit-call score of the fitted dose curve at least 0.9, where 1 is the maximum; inconclusive means response in the unintended direction; inactive means score below 0.9.

rat Vasoactive Intestinal Peptide Receptor (VIP), Non-selective Binding, Vipr1 (gene 24875), sequence (P30083 whole entry, looked up): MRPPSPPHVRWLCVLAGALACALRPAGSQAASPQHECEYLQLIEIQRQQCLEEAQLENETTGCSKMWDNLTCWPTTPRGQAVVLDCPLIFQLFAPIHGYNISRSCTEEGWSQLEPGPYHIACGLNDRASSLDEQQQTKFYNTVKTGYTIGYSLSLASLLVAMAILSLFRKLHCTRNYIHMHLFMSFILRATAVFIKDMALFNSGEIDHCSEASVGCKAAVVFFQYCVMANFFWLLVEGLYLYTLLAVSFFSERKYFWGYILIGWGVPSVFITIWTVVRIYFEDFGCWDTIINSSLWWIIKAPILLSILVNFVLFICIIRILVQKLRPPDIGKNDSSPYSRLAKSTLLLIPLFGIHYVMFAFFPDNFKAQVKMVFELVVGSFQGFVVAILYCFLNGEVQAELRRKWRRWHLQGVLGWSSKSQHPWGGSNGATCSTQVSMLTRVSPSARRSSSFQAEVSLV

The target in the experiment is rat Vasoactive Intestinal Peptide Receptor (VIP), Non-selective Binding, Vipr1 (gene 24875) (UniProt P30083). The experiment can be described thus: NVS_GPCR_rVIP_NonSelective: NovaScreen (NVS) G Protein-Coupled Receptor Assay for rat Vasoactive Intestinal Peptide Receptor (VIP), Non-selective Binding. The protocol:
NVS_GPCR_rVIP_NonSelective is a biochemical, single-readout assay that uses extracted gene-proteins from Rat forebrain membranes in a tissue-based cell-free assay. Measurements were taken 1 hour after chemical dosing in a 96-well plate.NVS_GPCR_rVIP_NonSelective is one of one assay component(s) measured or calculated from the NVS_GPCR_rVIP_NonSelective assay. It is designed to make measurements of radioligand binding, a form of binding reporter, as detected with scintillation counting signals by Filter-based radiodetection technology.Data from the assay component NVS_GPCR_rVIP_NonSelective was analyzed into 1 assay endpoint. This assay endpoint, NVS_GPCR_rVIP_NonSelective, was analyzed in the positive analysis fitting direction relative to DMSO as the negative control and baseline of activity. Using a type of binding reporter, loss-of-signal activity can be used to understand changes in the binding as they relate to the gene Vipr1. Furthermore, this assay endpoint can be referred to as a primary readout, because the performed assay has only produced 1 assay endpoint. To generalize the intended target to other relatable targets, this assay endpoint is annotated to the gpcr intended target family, where the subfamily is secretin receptor.
Binding assays used specific radioligands (tritiated, iodinated) with non-radioactive competitive displacement ligands in agonist or antagonist protocols (as indicated) and various reference compounds and inhibitors to titrate specific binding to receptors and transporters. Most enzyme assays (CYPs, kinases, phosphatases, proteases, HDACs) used recombinant protein and specific substrates (fluorescence mostly, some colorimetric and radioactive) and inhibitors, followed by a biochemical separation of substrate and product. All assays for the biochemical HTS were initially run in duplicate at a single concentration (10 uM for CYP450 assays and 25 uM for all others). Assay-chemical combinations meeting a pre-defined threshold (e.g., 30% inhibition and other criteria defined below) were then run in singleton concentration-response format with maximum concentration of 20 uM for CYPs and 50 uM for all others. Each assay was run with positive and negative controls, and concurrent controls on every plate. The follow-up (secondary) screen tested active chemical-pairs in concentration series, as well as a few additional assays not tested in the primary screen, some selected negative inactives, and several cases re-run in the concentration series for confirmatory purposes.
In the case of `CC(=O)[O][Hg][c]1ccccc1`, the molecule was called inactive.
Same read-out and setting: the entry for `CCOP(=O)(OCC)Oc1nc(Cl)c(Cl)cc1Cl` is “inactive”; for `Oc1ccccc1-c1ccccc1` it is “inactive”.
For `Nc1c(Cl)c(F)nc(OCC(=O)O)c1Cl`, the molecule was called inactive.
Turning to `C=C(C)C(=O)[O][Sn]([CH2]CCC)([CH2]CCC)[CH2]CCC`, the AC50 is 14.9 µM (active).
As to `CC(C)N1C(=O)N(c2ccccc2)CSC1=NC(C)(C)C`, the outcome was inactive.
As for `COP(=S)(OC)Oc1nc(Cl)c(Cl)cc1Cl`, the result was inactive.
As for `CCC[CH2][Sn]([Cl])([CH2]CCC)[CH2]CCC`, the AC50 was 7.97 µM (active).
On to `Cc1ccc(-c2c(Cl)nc(C#N)n2S(=O)(=O)N(C)C)cc1`, for which the molecule was called inactive.
As for `CC[C@H](C)[C@H]1O[C@]2(C=C[C@@H]1C)C[C@@H]1C[C@@H](C/C=C(\C)[C@@H](O[C@H]3C[C@H](OC)[C@@H](O[C@H]4C[C@H](OC)[C@@H](NC)[C@H](C)O4)[C@H](C)O3)[C@@H](C)/C=C/C=C3\CO[C@@H]4[C@H](O)C(C)=C[C@@H](C(=O)O1)[C@]34O)O2`, the molecule was classed as inactive.
